Data taken from PubChem BioAssay AID2284364 (EPA ToxCast).
Where “and” joins values, the source holds several entries; their conditions need not be identical. Equal entries are not always repeated. Calls of active or inactive are those of the source. The calls were made as follows: active = hit-call score of the fitted dose curve at least 0.9, where 1 is the maximum; inactive = score below 0.9.

target: Peroxisome proliferator-activated receptor gamma (Homo sapiens) (UniProt P37231); experiment: ERF_US_NR_hPPARG: Eurofins (ERF) Nuclear Receptor (NR) Cell Based Protein-Protein Interaction LeadHunter Assay for human Peroxisome Proliferator-activated Receptor-gamma (PPARg) Agonism
Description: ERF_US_NR_hPPARG is a cell-based, single-readout assay that uses extracted gene-proteins in a cell-line assay. Measurements were taken 5 hours after chemical dosing in a 384-well plate. See PPARgamma Human NHR Cell Based Agonist Protein-Protein Interaction Assay, DiscoverX.ERF_US_NR_hPPARG is an assay component calculated from the ERF_US_NR_hPPARG assay. It is designed to measure […] using a type of binding reporter as detected by scintillation counting with radiometry technology.Data from the assay component ERF_US_NR_hPPARG was analyzed at the assay endpoint, ERF_US_NR_hPPARG, in the positive analysis fitting direction relative to DMSO as the negative control and baseline of activity. Using a type of binding reporter, gain-of-signal activity can be used to understand changes in binding as they relate to gene PPARG. To generalize the intended target to other relatable targets, this assay endpoint is annotated to the nuclear receptor intended target family, where the subfamily is non-steroidal.
Cells were seeded in a total volume of 20 uL into white walled, 384-well microplates and incubated at 37C overnight prior to testing.Briefly, intermediate dilution of sample stocks was performed to generate 5X sample in assay buffer. 5 uL of 5X sample was added to cells and incubated at 37C for 300 minutes. Final assay vehicle concentration was 1%. The results are expressed as a percent efficacy of the control ligand.

Peroxisome proliferator-activated receptor gamma (Homo sapiens), sequence (P37231 whole entry, looked up): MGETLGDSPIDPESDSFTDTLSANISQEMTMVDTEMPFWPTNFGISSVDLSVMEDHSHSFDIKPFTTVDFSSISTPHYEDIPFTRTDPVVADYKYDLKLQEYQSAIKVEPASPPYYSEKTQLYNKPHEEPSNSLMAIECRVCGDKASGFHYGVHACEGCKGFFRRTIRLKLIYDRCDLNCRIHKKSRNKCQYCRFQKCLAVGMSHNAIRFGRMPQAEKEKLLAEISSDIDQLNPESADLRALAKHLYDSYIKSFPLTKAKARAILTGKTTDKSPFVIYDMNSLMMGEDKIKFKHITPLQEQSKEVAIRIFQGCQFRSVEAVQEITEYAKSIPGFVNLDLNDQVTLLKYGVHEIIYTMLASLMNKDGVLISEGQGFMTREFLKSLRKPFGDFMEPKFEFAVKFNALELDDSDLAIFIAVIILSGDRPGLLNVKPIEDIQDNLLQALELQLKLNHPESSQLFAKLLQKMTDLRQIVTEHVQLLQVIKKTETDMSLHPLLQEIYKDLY

| SMILES | outcome | AC50 |
| --- | --- | --- |
| NC(=O)c1nc(-c2cccc(-c3cc(F)ccc3OCC(F)(F)C(F)(F)F)c2)n[nH]1 | inactive |  |
| O=C(CC(=O)C(F)(F)C(F)(F)C(F)(F)F)c1cccs1 |  | 21.7 µM (active) and 23.7 µM (active) |
| O=C(O)CCC(F)(F)C(F)(F)C(F)(F)F | inactive |  |
